From article PMC7862700, “An all-to-all approach to the identification of sequence-specific readers for epigenetic DNA modifications on cytosine” come the findings set out here.

Holding throughout (test): DAPPL (digital affinity profiling via proximity ligation, sequencing); 10 mM Tris-HCl pH 7.5, 50 mM NaCl, 1 mM DTT, 4% glycerol, room temperature, 30 min; GST-TFs on glutathione beads, 16-mer random dsDNA library, 0.1% formaldehyde crosslink after washing; high values mean tight binding
The target in one assay is T1, FEV (Homo sapiens, UniProt Q99581 1-238).
T1 sequence: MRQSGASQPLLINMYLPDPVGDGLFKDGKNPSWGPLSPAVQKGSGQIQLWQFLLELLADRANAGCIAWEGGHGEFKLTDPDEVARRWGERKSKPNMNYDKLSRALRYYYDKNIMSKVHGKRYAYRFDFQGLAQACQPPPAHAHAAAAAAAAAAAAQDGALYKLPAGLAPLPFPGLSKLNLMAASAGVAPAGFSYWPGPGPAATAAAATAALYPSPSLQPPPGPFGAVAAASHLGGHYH
The settings on record: protein: recombinant; tags: N-terminal GST; dsDNA, one strand shown. Put shortly: (§1)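 Yeast served to express human transcription factors as GST fusions, which were then captured on glutathione beads and labelled with DNA barcodes. Pooled with a tag-only sample, they were incubated with 200 nmole of a 16-mer random double-stranded DNA library for 30 min at room temperature in Tris/NaCl/DTT/glycerol buffer, washed, crosslinked with 0.1% formaldehyde, ligated by proximity, amplified by PCR and sequenced. Dividing each hexamer's read frequency for a factor by its frequency for the tag-only sample gives the binding signal.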

Another assay addresses ETV5 (Homo sapiens, UniProt P41161 1-510). The settings on record: protein: recombinant; tags: N-terminal GST; dsDNA, one strand shown. Put shortly: as §1
In a further assay the target is HSF1 (Homo sapiens, UniProt Q00613 1-529). The settings on record: protein: recombinant; tags: N-terminal GST; chain copies: 3; dsDNA, one strand shown. Put shortly:
as §1

Another assay addresses T2, SPIC (Homo sapiens, UniProt Q8N5J4 1-248).
T2 sequence: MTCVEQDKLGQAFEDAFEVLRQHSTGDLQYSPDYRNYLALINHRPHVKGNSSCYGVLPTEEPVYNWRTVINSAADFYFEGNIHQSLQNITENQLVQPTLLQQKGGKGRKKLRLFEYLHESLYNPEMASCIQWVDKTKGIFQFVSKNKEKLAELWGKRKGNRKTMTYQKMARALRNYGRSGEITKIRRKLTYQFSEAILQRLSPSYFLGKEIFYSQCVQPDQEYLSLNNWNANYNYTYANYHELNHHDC
The settings on record: protein: recombinant; tags: N-terminal GST; dsDNA, one strand shown. The gist of the method: as §1

The target of a further assay is ELF4 (Homo sapiens, UniProt Q99607 1-663). The settings on record: protein: recombinant; tags: N-terminal GST; dsDNA, one strand shown. Put shortly:
as §1

A further assay addresses T3, ELK4 (Homo sapiens, UniProt P28324-2 1-405).
T3 sequence: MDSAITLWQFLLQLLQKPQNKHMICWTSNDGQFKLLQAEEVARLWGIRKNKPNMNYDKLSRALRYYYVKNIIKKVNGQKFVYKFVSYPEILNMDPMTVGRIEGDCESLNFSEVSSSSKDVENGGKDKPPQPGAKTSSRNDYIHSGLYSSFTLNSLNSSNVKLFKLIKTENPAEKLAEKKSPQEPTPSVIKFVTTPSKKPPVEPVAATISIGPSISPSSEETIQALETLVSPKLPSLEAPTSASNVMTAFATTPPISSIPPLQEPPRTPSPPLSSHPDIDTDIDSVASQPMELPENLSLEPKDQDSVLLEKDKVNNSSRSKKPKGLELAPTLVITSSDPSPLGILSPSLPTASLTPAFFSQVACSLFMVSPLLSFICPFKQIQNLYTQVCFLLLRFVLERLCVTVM
The settings on record: protein: recombinant; tags: N-terminal GST; dsDNA, one strand shown. Put shortly:
as §1

For another assay, the target named is T4, ETV2 (Homo sapiens, UniProt O00321 1-342).
T4 sequence: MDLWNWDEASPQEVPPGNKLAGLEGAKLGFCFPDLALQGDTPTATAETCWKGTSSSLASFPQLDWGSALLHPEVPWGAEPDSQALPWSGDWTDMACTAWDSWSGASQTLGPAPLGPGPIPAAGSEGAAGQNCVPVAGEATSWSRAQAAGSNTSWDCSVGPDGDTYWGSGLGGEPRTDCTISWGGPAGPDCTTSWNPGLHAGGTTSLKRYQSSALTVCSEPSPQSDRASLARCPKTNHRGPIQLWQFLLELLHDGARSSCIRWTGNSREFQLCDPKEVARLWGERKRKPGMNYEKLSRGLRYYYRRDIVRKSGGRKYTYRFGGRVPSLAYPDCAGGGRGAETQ
The settings on record: protein: recombinant; tags: N-terminal GST; dsDNA, one strand shown. The gist of the method:
as §1

The target in another assay is T5, ELF3 (Homo sapiens, UniProt P78545 1-371).
T5 sequence: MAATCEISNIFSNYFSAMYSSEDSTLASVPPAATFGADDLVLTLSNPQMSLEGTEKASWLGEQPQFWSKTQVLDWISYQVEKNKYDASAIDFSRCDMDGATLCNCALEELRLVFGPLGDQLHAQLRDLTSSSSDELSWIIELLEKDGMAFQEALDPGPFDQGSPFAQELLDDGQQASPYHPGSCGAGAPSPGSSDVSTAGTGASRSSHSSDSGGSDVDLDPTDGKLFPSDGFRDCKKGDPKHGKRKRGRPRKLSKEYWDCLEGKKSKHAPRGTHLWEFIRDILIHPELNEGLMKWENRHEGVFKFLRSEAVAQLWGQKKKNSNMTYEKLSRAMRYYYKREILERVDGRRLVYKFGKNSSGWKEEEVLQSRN
The settings on record: protein: recombinant; tags: N-terminal GST; dsDNA, one strand shown. Put shortly:
as §1

In another assay the target is CRX (Homo sapiens, UniProt O43186 1-299). The settings on record: protein: recombinant; tags: N-terminal GST; dsDNA, one strand shown. Put shortly:
as §1

The next assay has as its target ETV1 (Homo sapiens, UniProt P50549 1-477). The settings on record: protein: recombinant; tags: N-terminal GST; dsDNA, one strand shown. The gist of the method: as §1
In the next assay the target is T6, ERF (Homo sapiens, UniProt P50548 1-548).
T6 sequence: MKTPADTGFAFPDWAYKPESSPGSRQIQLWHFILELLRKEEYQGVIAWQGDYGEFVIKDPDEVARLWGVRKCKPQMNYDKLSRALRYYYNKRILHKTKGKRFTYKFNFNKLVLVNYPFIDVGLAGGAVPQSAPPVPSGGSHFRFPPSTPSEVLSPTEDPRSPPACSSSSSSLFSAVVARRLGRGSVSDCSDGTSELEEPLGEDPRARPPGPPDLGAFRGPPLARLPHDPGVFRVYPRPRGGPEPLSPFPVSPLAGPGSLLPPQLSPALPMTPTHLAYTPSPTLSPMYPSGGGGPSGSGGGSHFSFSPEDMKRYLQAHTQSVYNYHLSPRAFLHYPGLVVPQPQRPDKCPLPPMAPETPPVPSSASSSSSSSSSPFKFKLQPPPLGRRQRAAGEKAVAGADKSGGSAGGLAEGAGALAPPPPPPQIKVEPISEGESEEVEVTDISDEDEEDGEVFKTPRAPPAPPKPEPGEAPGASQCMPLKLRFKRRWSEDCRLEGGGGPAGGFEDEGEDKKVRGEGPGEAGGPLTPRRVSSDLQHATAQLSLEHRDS
The settings on record: protein: recombinant; tags: N-terminal GST; dsDNA, one strand shown. Put shortly:
as §1

The target of the next assay is T7, ETV3L (Homo sapiens, UniProt Q6ZN32 1-361).
T7 sequence: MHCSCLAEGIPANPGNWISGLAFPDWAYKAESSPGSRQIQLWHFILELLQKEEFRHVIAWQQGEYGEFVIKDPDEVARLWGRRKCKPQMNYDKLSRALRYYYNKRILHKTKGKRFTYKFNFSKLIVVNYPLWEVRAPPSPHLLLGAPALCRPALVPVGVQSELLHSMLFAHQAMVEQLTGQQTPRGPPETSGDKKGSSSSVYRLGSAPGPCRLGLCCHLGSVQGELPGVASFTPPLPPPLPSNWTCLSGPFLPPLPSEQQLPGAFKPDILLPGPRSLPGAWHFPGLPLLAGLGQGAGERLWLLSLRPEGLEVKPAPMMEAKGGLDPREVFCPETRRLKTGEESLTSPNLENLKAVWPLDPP
The settings on record: protein: recombinant; tags: N-terminal GST; dsDNA, one strand shown. The gist of the method:
as §1

The target of a further assay is T8, ETS2 (Homo sapiens, UniProt P15036 1-469).
T8 sequence: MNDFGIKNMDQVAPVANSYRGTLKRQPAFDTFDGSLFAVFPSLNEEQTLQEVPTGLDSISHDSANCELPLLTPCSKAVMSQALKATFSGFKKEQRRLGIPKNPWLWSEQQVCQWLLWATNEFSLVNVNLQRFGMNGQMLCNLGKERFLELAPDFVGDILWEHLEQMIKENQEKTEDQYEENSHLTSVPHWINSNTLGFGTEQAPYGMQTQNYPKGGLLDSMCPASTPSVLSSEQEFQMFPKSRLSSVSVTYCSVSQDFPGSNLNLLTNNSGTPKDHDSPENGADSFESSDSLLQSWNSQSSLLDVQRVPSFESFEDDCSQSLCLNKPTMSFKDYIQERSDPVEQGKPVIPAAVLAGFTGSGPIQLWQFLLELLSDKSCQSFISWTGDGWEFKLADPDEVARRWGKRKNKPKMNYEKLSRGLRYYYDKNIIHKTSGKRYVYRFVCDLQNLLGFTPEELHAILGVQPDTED
The settings on record: protein: recombinant; tags: N-terminal GST; dsDNA, one strand shown. The gist of the method: as §1

Another assay has as its target T9, SPDEF (Homo sapiens, UniProt O95238 1-335).
T9 sequence: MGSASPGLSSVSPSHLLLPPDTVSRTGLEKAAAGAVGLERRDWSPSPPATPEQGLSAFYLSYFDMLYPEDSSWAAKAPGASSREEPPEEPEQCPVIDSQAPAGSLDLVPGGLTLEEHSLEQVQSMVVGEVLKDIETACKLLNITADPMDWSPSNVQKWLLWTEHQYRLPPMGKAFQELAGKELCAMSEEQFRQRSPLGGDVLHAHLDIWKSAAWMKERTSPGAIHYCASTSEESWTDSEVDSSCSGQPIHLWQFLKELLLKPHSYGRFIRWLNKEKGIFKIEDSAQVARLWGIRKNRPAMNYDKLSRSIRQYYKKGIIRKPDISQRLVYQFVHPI
The settings on record: protein: recombinant; tags: N-terminal GST; dsDNA, one strand shown. Put shortly: as §1

The next assay deals with T10, ETV7 (Homo sapiens, UniProt Q9Y603 1-341).
T10 sequence: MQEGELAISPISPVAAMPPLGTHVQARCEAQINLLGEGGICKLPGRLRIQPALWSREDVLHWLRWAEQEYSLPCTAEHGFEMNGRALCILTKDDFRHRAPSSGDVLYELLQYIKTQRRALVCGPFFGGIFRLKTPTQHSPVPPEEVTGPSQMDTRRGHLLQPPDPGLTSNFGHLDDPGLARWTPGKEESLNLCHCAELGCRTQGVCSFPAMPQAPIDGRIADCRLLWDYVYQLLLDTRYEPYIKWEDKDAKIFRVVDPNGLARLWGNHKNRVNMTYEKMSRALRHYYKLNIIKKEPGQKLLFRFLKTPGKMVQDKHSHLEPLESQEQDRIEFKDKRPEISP
The settings on record: protein: recombinant; tags: N-terminal GST; dsDNA, one strand shown. Put shortly: as §1

In a further assay the target is T11, ELF5 (Homo sapiens, UniProt Q9UKW6-2 1-255).
T11 sequence: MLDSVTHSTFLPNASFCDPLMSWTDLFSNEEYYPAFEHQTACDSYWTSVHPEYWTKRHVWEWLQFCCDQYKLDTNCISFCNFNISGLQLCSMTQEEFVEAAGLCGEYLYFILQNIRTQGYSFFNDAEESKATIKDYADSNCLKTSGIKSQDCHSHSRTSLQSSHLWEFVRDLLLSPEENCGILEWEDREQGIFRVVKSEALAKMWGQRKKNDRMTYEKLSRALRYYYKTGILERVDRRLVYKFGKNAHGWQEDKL
The settings on record: protein: recombinant; tags: N-terminal GST; dsDNA, one strand shown. Put shortly: as §1

Another assay has as its target T12, ETV3 (Homo sapiens, UniProt P41162-2 1-143).
T12 sequence: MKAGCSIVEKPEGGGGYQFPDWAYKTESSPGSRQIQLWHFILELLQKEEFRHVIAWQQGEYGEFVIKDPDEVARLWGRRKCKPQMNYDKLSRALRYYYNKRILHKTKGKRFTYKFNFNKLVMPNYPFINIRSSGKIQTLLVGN
The settings on record: protein: recombinant; tags: N-terminal GST; dsDNA, one strand shown. The gist of the method:
as §1

Another assay has as its target ETV6 (Homo sapiens, UniProt P41212 1-452). The settings on record: protein: recombinant; tags: N-terminal GST; dsDNA, one strand shown. Put shortly: as §1

Chain of CRX (O43186 whole entry): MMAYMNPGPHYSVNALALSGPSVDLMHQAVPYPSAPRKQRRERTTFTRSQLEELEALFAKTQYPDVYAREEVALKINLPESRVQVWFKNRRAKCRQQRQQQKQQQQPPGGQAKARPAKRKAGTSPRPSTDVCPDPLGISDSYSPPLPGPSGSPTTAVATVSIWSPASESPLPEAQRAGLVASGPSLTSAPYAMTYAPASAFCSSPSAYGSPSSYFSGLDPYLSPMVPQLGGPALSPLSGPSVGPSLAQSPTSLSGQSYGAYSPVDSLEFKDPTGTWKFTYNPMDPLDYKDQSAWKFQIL
Chain of ELF4 (Q99607 whole entry): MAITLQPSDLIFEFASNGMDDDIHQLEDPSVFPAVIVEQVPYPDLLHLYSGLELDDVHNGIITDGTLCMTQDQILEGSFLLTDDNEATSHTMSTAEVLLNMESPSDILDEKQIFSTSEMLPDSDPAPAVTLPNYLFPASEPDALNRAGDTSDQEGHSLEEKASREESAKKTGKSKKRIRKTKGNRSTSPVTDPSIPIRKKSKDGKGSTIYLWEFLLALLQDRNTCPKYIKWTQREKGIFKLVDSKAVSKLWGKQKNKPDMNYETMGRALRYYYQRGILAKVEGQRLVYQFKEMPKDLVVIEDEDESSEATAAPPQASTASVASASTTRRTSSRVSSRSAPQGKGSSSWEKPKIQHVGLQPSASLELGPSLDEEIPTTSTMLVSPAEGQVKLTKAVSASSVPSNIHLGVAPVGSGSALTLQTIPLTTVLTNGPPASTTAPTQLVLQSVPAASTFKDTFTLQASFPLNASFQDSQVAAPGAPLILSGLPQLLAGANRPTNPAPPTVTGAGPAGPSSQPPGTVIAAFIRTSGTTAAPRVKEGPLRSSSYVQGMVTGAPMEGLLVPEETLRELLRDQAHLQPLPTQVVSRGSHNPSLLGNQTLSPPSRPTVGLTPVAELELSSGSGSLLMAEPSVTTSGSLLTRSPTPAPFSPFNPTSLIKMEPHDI
Chain of ETV1 (P50549 whole entry): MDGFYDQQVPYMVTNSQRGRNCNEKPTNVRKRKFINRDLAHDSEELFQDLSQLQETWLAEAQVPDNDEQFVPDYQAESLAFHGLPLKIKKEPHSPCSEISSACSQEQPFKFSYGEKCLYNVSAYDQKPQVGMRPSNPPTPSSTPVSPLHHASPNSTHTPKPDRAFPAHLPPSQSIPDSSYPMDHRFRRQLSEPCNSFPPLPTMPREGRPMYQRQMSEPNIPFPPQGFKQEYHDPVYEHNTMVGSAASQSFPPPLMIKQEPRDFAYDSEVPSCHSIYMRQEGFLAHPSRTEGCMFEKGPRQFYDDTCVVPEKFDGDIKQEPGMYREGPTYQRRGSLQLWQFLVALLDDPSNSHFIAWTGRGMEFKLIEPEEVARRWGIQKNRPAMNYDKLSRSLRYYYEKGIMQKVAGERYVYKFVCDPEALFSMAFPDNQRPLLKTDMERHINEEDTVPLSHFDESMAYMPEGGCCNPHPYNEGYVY
Chain of HSF1 (Q00613 whole entry): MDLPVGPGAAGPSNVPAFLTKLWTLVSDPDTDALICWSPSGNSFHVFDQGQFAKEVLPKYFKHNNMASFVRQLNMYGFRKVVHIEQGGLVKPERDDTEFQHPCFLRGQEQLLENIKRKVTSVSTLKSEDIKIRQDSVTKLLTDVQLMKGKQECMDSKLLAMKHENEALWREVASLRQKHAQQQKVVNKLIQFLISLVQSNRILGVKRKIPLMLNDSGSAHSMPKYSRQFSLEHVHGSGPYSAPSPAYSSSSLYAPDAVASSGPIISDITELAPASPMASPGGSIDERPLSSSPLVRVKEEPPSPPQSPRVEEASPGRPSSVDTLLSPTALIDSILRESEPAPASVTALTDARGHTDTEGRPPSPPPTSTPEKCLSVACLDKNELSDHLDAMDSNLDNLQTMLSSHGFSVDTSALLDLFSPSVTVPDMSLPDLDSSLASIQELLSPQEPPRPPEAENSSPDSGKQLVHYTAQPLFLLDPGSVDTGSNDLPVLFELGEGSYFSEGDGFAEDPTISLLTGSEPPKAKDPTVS
Chain of ETV6 (P41212 whole entry): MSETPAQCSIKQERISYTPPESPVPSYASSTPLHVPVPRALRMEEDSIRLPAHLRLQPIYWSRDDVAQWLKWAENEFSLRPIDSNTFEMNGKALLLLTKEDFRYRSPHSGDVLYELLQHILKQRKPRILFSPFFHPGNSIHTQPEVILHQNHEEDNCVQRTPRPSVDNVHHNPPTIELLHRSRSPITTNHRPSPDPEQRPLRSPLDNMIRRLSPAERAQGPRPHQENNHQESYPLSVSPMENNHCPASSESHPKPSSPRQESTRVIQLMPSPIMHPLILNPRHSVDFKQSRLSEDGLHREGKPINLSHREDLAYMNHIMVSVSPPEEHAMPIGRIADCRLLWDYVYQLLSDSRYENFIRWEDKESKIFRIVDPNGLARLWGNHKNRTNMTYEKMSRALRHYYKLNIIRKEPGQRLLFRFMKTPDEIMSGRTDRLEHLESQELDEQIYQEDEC
Chain of ETV5 (P41161 whole entry): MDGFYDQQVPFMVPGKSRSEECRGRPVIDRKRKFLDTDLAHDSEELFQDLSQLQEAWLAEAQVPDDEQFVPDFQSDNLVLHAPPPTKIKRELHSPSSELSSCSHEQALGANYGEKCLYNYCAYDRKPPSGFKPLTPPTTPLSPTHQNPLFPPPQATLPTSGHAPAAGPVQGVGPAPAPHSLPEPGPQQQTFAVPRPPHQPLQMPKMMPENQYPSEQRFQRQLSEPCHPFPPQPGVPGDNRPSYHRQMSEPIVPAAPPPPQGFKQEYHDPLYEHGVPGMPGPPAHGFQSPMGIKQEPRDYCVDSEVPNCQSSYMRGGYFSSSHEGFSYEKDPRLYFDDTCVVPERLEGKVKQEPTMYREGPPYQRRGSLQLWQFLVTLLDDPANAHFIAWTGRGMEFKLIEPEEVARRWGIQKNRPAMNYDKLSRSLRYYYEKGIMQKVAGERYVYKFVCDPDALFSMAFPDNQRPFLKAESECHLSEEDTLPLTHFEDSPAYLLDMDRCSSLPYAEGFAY

As to TATATC, the binding signal was 1.58 fold enrichment (6-mer frequency, TF over GST control) in the assay with FEV; 1.6 fold enrichment (6-mer frequency, TF over GST control) with ETV5; 1.33 fold enrichment (6-mer frequency, TF over GST control) with HSF1; 1.67 fold enrichment (6-mer frequency, TF over GST control) in the assay with SPIC; 1.58 fold enrichment (6-mer frequency, TF over GST control) with ELF4; 1.53 fold enrichment (6-mer frequency, TF over GST control) with ELK4. For the same sequence, the binding signal with ETV2 was 1.54 fold enrichment (6-mer frequency, TF over GST control); in the assay with ELF3, 1.36 fold enrichment (6-mer frequency, TF over GST control); with CRX, 1.67 fold enrichment (6-mer frequency, TF over GST control); in the assay with ETV1, 1.54 fold enrichment (6-mer frequency, TF over GST control); with ERF it was 1.61 fold enrichment (6-mer frequency, TF over GST control); with ETV3L, 1.56 fold enrichment (6-mer frequency, TF over GST control). Besides, the binding signal is 1.64 fold enrichment (6-mer frequency, TF over GST control) with ETS2; 2.19 fold enrichment (6-mer frequency, TF over GST control) with SPDEF; 1.48 fold enrichment (6-mer frequency, TF over GST control) in the assay with ETV7; 1.66 fold enrichment (6-mer frequency, TF over GST control) with ELF5; 1.68 fold enrichment (6-mer frequency, TF over GST control) in the assay with ETV3; 1.5 fold enrichment (6-mer frequency, TF over GST control) with ETV6.
